AddAB inh: growth inhibition of E. coli expressing H. pylori AddAB, primary screen, AddAB inhibitor project, absorbance. inhibition, % at 11.9 µM. 0.29% of 330,000 active; in the data active = inhibition above about 12%;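 note: 0% = vehicle wells of infected cells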
E coli growth-1: E. coli growth inhibition, primary screen, OD600; OD600 absorbance (concentration not given with the values); Escherichia coli growth, 23 h; hits give low values; 0.21% of 330,000 active;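 active = OD600 absorbance below the run mean of sample wells minus 3.6 SD, in any replicate, cut at about 0.56 in these data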
phage Ecoli inh: growth loss of phage-infected E. coli, primary screen, RecBCD inhibitor project, absorbance, with phage, HTS | inhibition, % at 11.9 µM | 0.26% of 360,000 active; in the data active = inhibition above about 11%
E coli growth-2: E. coli V3065 growth inhibition, primary screen, counter-screen for AddAB inhibitor project, absorbance, OD600; 18 h; inhibition, % at 11.9 µM; 0.27% of 330,000 active; AID 449728, 2010;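 active = inhibition above the campaign's mean inhibition across all tested compounds plus 3 SD, cut at about 9.9% in these data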;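 note: uninfected addAB+ strain grown without phage in ampicillin broth; 0% = DMSO wells and 100% = ciprofloxacin 0.95 µg/ml wells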
Tat transport: E. coli Tat export inhibitors, primary screen, MC4100, TorA-mCherry reporter, fluorescence, single point | 0.036% of 340,000 active | inhibition, % at 10 µM;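 active = mean replicate inhibition at least 50% and at least half of replicates individually reaching 50%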;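 note: exported cargo escapes ClpAP degradation while cytoplasmic cargo is degraded and loses fluorescence; 0% = median of neutral control wells and 100% = median of NaSCN control wells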
AddAB conf: growth loss of phage-infected E. coli expressing H. pylori AddAB, confirmation, AddAB inhibitor project, absorbance, E. coli V3065, T4 phage, triplicate. 64% of 880 active. OD; T4 phage with gene 2 nonsense mutations. shares compounds with AddAB inh. inhibition, % at 11.9 µM;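 active = mean inhibition above a set limit taken from the earlier primary screen, cut at about 13% in these data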;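 note: higher means less bacterial growth since AddAB block lets phage replicate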
RecBCD counter: growth loss of RecBCD+ E. coli with mutant T4 phage, counter-screen for AddAB inhibitor project, absorbance, V66 E. coli. shares compounds with AddAB inh. OD growth. inhibition, % at 11.9 µM. 73% of 880 active;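 active = mean inhibition above the mean of solvent-only control wells plus 3 SD, cut at about 4% in these data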;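 note: optical density read after an 18 h incubation at 37 °C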
bact viab count: bacterial viability inhibition counter-screen, confirmation, counter-screen for AddAB inhibitor project, absorbance | shares compounds with AddAB inh | absorbance (AddAB counterscreen) | inhibition, % at 11.9 µM | 35% of 880 active | AID 488956, 2010; in the data active = inhibition above about 25%
The depositor's hits bear a star; x = no result shown. Only some compounds are listed: those with a hit (about 0.5% of all), similar ones and a draw of the others.

SMILES	AddAB inh	E coli growth-1	phage Ecoli inh	E coli growth-2	Tat transport	AddAB conf	RecBCD counter	bact viab count
CCCCNC(=O)O[C@H]1C[C@@H]2CCN3C(=O)CCC[C@H]([C@H]1CC)[C@H]23	15*	x	3	2	-10	-2	1	-4
COc1ccc(C2CC(=O)C=C(c3cccc(Br)c3)C2)cc1OC (configuration not stated)	x	0.66	x	x	x	x	x	x
NS(=O)(=O)c1cc2c(cc1Cl)NCNS2(=O)=O	55*	0.71	3	38*	-9	100*	6.2*	75*
CC(C)CC(=O)NC(c1cccs1)c1ccc2cccnc2c1O (configuration not stated)	26*	0.59	x	35*	-4	26*	23*	21
C=CCNC(=S)N1CCN(c2ncc3c(=O)c(C(=O)O)cn(CC)c3n2)CC1	20*	0.46*	3	11*	7	89*	3	26*
CC1CCCCN1Cc1nc2c(c(=O)n(C)c(=O)n2C)n1Cc1c(F)cccc1Cl (configuration not stated)	35*	0.72	x	25*	0	-5	-1	-3
O=C(NCCc1ccc(F)cc1)Nc1ccc([N+](=O)[O-])cc1	x	0.55	7	x	0	x	x	x
CCn1nnnc1SCC(=O)NCc1ccc2c(c1)OCO2	21*	0.77	1	13*	-1	-5	-2	-5
CCc1nnc(NS(=O)(=O)c2ccc(N/C=C\C(=O)c3ccc(C)cc3)cc2)s1	20*	0.77	10	13*	0	0	2	1
O=C1C=C(c2ccc3ncccc3c2)CC(c2ccc(Cl)cc2)C1 (configuration not stated)	x	0.68	x	x	x	x	x	x
CC[C@@]12C(=O)N(c3ccc(C)cc3)C(=O)N1C(c1cccc(C)c1)C1C(=O)N(Cc3ccccc3)C(=O)C12 (some centres not stated)	x	0.7	x	x	x	x	x	x
COc1cc(NS(=O)(=O)c2ccc(NC(=O)c3ccco3)cc2)nc(OC)n1	63*	0.71	1	4	-2	0	1	-3
COCC1CCN(Cc2nc(COc3ccccc3)no2)C1 (configuration not stated)	32*	0.71	-1	33*	5	-5	-1	-5
Cc1nc2sc(C(c3ccco3)N3CCN(C(c4ccccc4)c4ccccc4)CC3)c(O)n2n1 (configuration not stated)	37*	0.81	2	22*	12	5	3	2
CC(=O)OC[C@]1(OC(C)=O)C[C@@]23CCC4[C@@](C)(CCC[C@@]4(C)C(=O)O)C2CCC1C3 (some centres not stated)	x	0.71	x	x	x	x	x	x
Oc1c(C(c2cccs2)N2CCN(c3ccccc3)CC2)ccc2cccnc12 (configuration not stated)	12	x	x	9	x	x	x	x
COc1cc(C=NN=C(N)N)ccc1OCc1ccc(Cl)cc1	x	0.51*	x	x	x	x	x	x
CC(C)c1ccc(C=NNC(=O)c2nnn(-c3nonc3N)c2CN2CCOCC2)cc1	x	0.7	x	x	x	x	x	x
Cc1ccc(OCC(=O)N2CCc3ccccc32)c([N+](=O)[O-])n1	24*	0.67	8	19*	4	46*	5.4*	43*
COc1ccc(C(=O)N2CC3(CC(c4cccc([N+](=O)[O-])c4)=NO3)CC2C(=O)NCC(N)=O)cc1 (configuration not stated)	x	0.66	x	x	x	x	x	x
CCCC(=O)O[C@]1(C(=O)COC(C)=O)CCC2C3CC(F)C4=CC(=O)C=C[C@]4(C)[C@@]3(F)C(O)C[C@@]21C (some centres not stated)	x	0.69	x	x	x	x	x	x
CCOC(=O)C1C2COc3ccccc3C2N2C(=O)c3ccc(C)cc3NC(=O)[C@@]12C (some centres not stated)	x	0.66	x	x	x	x	x	x
O=C(NC1CC1)C1=CC(c2ccc3c(c2)OCO3)CC(OCc2ccc(CO)cc2)O1 (configuration not stated)	x	0.7	x	x	x	x	x	x
CC(=O)c1ccc(-n2nncc2C(C)(C)C)cc1	2	0.7	2	0	7	x	x	x
CN1CCc2cc3c(c4c2[C@H]1[C@H](O)c1ccccc1-4)OCO3	13*	x	1	8	6	27*	-1	6
SMILES	AddAB inh	E coli growth-1	phage Ecoli inh	E coli growth-2	Tat transport	AddAB conf	RecBCD counter	bact viab count
CC1CN(C(C)CO)C(=O)c2cc(NC(=O)C3CC3)ccc2OC1CN(C)C(=O)Nc1ccccc1 (configuration not stated)	x	0.66	x	x	x	x	x	x
Cn1cnc(Sc2ncnc3nc[nH]c23)c1[N+](=O)[O-]	26*	x	11	17*	6	53*	10*	33*
CCS(=O)(=O)c1ccc(OC)c(N=Nc2ccc(O)c3ncccc23)c1	8	0.66	7	6	-9	x	x	x
O=C(CCNC(=O)c1ccco1)Nc1cccc(Br)c1	14*	0.67	3	2	-7	7	4	1
CC(O)C1CCC2C3CCC4CC(O)CC[C@]4(C)C3C(=O)C[C@]12C (some centres not stated)	x	0.66	x	x	x	x	x	x
CCN1/C(=C/C=C/c2oc3ccc(-c4ccccc4)cc3[n+]2CC)Oc2ccc(-c3ccccc3)cc21	12*	0.74	9	12*	-15	8	5.6*	6
O=C(NC(Cc1ccc(O)cc1)C(=O)O)c1ccc(C(F)(F)F)cc1 (configuration not stated)	x	0.71	x	x	x	x	x	x
C=CCN1C(=O)NC(c2ccccc2)(C(F)(F)F)SC1=C(C#N)c1nnc(N2CCOCC2)n1-c1ccccc1 (configuration not stated)	x	0.72	x	x	x	x	x	x
CCCCn1c(=O)[nH]c2ccccc21	14*	0.69	2	7	-7	-3	0	-3
CC(CN1CCCC1CN1C(N)=NCC1Cc1ccccc1)N1CC(Cc2ccccc2)N(CCCC2CCCC2)C1=N (configuration not stated)	x	0.57	x	x	x	x	x	x
CCOC1OC(C(=O)NCc2ccccc2)=CC(c2ccc(Br)cc2)C1CCCO (configuration not stated)	x	0.65	x	x	x	x	x	x
CCCCC(=O)N1CC=CC(c2ccc(OC)cc2)N(Cc2ccc(F)cc2)C(=O)C1 (configuration not stated)	x	0.65	x	x	x	x	x	x
COc1ccc(C=NNC(=O)c2sc(N)nc2C)cc1OC	x	0.74	x	x	x	x	x	x
CCc1ccc(C=NNC(=O)c2cc(C3CC3)nc3ccc(Br)cc23)s1	x	0.72	x	x	x	x	x	x
CCOC(=O)c1sc(NC(=O)Nc2ccccc2Cl)cc1C	4	0.7	8	6	-4	x	x	x
Oc1ccc(CN2CCCCC2)c2cccnc12	7	0.68	3	4	1	x	x	x
CCn1ccc(C(=O)NC2C(=O)N3C(C(=O)O)=C(C)CSC23)n1 (configuration not stated)	1	0.72	1	1	-5	x	x	x
CCCCCCn1cc(C(=O)O)c(=O)c2cc(F)c(N3CCN(C(=O)OCC)CC3)cc21	2	0.68	2	4	-3	x	x	x
O=[N+]([O-])c1cc(O)c2ncccc2c1	14*	0.13*	4	16*	x	34*	8.9*	4
O=C1C=C(O)c2c(O)cc(O)c(O)c2C1=O	13*	0.77	10	9	22	14*	9.8*	14
O=C(NN=C/C=C\c1ccccc1[N+](=O)[O-])c1ccncc1	x	0.66	x	x	x	x	x	x

Bioassay records as filed in PubChem BioAssay.
